Drawing on ChEMBL document CHEMBL2218924, “A broad activity screen in support of a chemogenomic map for kinase signalling research and drug discovery” (Biochem J, 2013), this text covers residual activity for 1 compound.

For test [1], the target named is T1, Ephrin type-A receptor 3 (Homo sapiens) (UniProt P29320).
T1 sequence (whole entry): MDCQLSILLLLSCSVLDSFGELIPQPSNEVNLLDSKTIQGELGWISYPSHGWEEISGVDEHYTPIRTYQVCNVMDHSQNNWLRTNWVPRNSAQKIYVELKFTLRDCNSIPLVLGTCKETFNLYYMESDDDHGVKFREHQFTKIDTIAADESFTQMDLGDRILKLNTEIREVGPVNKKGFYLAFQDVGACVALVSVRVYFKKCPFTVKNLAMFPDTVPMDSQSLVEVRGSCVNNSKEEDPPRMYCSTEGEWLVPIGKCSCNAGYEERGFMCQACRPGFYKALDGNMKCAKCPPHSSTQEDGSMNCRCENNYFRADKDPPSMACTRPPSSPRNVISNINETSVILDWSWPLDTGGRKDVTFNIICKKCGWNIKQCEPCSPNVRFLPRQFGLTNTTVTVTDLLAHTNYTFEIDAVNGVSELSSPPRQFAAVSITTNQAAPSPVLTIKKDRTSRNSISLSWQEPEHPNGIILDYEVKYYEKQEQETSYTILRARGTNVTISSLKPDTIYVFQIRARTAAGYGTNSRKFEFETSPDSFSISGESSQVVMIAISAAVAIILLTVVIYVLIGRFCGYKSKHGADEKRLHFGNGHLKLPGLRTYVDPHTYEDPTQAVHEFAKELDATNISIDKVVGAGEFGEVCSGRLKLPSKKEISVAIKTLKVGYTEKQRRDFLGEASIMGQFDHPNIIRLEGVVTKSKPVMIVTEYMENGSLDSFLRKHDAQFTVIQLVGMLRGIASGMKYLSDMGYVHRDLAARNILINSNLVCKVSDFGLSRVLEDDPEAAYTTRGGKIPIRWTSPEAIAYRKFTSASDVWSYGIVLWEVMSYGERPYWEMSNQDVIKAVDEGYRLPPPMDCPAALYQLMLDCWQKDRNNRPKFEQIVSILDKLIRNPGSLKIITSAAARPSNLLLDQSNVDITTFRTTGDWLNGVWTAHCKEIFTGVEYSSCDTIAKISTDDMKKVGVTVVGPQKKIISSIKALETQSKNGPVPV
Particulars: at 10 µM.

Test [2] deals with Ephrin type-A receptor 4 (Homo sapiens) (UniProt P54764). Particulars: at 1 µM.
Sequence of Ephrin type-A receptor 4 (Homo sapiens) (P54764 whole entry): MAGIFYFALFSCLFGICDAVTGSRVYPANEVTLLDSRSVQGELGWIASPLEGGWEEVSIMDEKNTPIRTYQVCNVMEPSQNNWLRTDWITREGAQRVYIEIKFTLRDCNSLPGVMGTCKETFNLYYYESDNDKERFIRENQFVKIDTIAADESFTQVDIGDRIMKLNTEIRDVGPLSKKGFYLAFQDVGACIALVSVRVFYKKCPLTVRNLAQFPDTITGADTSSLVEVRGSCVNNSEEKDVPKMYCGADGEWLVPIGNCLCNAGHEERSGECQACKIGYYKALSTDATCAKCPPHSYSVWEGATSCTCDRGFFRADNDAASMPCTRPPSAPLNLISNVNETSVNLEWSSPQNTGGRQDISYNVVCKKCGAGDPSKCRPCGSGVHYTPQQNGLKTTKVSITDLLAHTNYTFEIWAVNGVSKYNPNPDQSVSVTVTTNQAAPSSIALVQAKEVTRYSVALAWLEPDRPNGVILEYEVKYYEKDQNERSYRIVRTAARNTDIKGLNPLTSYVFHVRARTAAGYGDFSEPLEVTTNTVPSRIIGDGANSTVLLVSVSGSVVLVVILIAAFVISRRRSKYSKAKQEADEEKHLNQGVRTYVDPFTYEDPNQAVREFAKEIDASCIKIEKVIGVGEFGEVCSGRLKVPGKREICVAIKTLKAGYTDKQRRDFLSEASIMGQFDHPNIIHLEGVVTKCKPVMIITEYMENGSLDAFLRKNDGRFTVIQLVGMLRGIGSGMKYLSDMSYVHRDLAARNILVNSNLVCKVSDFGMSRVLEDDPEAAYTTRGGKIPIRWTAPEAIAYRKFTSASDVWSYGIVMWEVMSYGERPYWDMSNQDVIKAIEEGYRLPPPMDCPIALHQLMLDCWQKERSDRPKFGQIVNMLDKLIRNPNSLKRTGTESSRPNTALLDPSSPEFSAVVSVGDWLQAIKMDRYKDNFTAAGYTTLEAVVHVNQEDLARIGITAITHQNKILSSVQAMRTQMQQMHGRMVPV
The target is the same in test [3]. Particulars: at 10 µM.
For test [4], the target named is Ephrin type-A receptor 5 (Homo sapiens) (UniProt P54756). To be noted: at 1 µM.
Sequence of Ephrin type-A receptor 5 (Homo sapiens) (P54756 whole entry): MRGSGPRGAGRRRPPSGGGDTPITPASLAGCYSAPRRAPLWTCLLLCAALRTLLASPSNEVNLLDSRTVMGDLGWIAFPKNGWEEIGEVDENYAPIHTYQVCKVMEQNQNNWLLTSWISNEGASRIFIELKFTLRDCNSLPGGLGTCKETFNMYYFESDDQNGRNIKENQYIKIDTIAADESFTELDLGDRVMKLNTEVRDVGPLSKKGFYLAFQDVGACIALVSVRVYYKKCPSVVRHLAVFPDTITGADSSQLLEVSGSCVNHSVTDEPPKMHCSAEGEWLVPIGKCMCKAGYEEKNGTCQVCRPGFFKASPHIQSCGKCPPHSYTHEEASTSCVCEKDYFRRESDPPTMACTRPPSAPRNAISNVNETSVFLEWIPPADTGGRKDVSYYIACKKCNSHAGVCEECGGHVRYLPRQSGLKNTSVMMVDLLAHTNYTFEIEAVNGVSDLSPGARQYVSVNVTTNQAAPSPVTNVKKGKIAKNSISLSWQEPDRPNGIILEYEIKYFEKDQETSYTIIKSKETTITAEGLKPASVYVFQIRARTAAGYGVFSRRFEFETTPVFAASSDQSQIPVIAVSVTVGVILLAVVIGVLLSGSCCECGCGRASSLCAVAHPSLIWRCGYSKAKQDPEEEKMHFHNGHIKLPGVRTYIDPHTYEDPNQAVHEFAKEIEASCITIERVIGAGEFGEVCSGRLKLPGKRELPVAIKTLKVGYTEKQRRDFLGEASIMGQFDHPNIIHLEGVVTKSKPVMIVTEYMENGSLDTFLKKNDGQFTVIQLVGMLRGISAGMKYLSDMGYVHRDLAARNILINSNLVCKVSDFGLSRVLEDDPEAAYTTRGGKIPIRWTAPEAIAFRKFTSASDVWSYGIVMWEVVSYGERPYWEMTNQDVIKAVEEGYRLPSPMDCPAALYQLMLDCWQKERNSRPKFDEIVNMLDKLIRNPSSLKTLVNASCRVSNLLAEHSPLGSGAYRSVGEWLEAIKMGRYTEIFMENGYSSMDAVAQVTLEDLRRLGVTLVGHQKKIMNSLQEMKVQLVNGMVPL
Test [5] has the same target. Particulars: at 10 µM.
In test [6] the target is Ephrin type-A receptor 7 (Homo sapiens) (UniProt Q15375). To be noted: at 1 µM.
Sequence of Ephrin type-A receptor 7 (Homo sapiens) (Q15375 28-998 limits assumed): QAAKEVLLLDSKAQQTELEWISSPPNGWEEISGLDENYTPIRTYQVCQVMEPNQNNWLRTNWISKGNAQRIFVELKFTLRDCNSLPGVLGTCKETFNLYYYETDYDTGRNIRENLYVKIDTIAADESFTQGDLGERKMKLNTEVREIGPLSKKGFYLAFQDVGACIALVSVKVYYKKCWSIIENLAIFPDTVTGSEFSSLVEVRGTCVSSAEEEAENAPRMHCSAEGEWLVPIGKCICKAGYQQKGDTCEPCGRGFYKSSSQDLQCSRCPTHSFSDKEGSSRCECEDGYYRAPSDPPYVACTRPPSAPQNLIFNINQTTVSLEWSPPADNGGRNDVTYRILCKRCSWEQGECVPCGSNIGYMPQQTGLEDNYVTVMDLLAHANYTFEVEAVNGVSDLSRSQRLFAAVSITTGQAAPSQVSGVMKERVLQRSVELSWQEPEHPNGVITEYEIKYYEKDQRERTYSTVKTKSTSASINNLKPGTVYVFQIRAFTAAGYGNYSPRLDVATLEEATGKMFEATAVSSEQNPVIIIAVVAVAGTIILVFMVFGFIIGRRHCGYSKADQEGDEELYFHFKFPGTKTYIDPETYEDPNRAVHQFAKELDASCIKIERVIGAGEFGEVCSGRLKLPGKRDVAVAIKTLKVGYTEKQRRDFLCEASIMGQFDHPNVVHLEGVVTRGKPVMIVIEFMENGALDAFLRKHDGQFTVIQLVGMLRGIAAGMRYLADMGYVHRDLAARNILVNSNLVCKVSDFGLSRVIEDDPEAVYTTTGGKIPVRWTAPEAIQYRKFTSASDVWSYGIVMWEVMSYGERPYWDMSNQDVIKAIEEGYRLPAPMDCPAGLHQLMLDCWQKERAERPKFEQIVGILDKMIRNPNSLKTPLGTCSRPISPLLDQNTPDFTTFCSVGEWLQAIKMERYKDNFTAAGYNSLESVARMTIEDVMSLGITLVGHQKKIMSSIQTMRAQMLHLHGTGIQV
For test [7] the target is unchanged. Particulars: at 10 µM.
For test [8], the target named is T2, Ephrin type-A receptor 8 (Homo sapiens) (UniProt P29322).
T2 sequence (whole entry): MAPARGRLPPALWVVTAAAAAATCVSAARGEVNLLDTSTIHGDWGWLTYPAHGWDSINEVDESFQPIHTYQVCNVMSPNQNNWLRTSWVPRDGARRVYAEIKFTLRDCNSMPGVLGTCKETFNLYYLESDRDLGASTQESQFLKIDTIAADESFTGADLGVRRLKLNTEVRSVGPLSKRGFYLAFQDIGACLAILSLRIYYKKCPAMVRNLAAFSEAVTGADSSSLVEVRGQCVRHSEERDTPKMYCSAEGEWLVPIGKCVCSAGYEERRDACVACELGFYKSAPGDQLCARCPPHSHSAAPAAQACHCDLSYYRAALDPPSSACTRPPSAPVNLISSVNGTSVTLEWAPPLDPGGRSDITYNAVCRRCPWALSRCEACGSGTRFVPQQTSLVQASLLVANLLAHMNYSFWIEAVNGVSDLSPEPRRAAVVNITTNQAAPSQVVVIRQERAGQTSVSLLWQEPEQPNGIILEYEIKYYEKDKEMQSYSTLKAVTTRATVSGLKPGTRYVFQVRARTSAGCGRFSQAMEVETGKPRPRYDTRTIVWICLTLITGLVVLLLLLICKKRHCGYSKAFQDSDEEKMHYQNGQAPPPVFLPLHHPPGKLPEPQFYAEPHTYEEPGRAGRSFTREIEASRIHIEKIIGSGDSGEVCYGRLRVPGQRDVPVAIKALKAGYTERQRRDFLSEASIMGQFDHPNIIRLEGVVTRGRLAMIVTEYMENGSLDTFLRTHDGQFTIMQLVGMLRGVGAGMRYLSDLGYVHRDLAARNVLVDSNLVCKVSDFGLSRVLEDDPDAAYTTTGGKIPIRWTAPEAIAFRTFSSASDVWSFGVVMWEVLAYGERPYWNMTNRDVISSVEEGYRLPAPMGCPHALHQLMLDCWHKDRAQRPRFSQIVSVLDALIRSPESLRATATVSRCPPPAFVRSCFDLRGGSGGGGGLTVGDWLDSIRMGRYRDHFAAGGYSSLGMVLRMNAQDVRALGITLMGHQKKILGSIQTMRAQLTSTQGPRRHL
Particulars: at 1 µM.

For test [9], the target named is T2, Ephrin type-A receptor 8 (Homo sapiens). Particulars: at 10 µM.
The target in test [10] is T3, Ephrin type-B receptor 1 (Homo sapiens) (UniProt P54762).
T3 sequence (whole entry): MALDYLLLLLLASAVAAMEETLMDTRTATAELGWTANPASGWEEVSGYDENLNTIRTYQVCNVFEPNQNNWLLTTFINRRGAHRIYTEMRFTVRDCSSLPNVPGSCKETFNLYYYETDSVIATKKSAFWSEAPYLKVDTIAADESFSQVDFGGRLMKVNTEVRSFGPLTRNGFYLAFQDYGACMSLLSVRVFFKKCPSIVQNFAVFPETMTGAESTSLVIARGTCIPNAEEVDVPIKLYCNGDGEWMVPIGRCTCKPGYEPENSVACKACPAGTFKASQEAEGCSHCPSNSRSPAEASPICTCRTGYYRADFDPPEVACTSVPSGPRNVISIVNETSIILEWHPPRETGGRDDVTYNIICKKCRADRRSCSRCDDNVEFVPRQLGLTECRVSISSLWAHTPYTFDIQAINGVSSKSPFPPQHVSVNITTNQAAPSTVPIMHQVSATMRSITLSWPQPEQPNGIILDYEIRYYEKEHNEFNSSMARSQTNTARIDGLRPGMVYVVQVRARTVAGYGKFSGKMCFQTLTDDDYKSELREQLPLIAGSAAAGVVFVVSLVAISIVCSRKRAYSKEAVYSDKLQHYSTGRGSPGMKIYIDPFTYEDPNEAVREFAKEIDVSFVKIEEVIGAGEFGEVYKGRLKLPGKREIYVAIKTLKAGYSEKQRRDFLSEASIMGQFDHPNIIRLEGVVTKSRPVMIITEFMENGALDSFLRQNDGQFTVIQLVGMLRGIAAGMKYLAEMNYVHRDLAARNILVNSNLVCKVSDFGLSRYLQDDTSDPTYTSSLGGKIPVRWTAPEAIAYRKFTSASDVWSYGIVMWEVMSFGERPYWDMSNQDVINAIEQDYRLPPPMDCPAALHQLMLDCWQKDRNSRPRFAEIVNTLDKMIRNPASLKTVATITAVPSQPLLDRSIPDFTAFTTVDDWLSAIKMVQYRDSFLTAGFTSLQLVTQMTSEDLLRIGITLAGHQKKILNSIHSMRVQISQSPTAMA
To be noted: at 1 µM.

By residual activity is commonly meant the activity still measured, relative to the control. Low readings indicate a large loss of activity, high ones a small loss of activity. As for `O=Nc1c(-c2c(O)[nH]c3ccccc23)[nH]c2ccccc12`, the residual activity in test [1] is 9%; in [2], 96%; in [3] it was 83%; in test [4], 59%; in [5] it was 9%; in [6], 70%. Also, the residual activity came to 15% in [7], 84% in [8], 43% in [9] and 59% in test [10].
